Source: PubChem BioAssay (National Center for Advancing Translational Sciences (NCATS))
This is a sample that favours compounds with a hit; in the whole collection about 10% have one here.
BAZ2B inh = blocks human BAZ2B | AID 504333 | Potency, µM (titrated, usually from 114 µM), most hits filed as inhibitors | Q9UIF8 | AlphaScreen BAZ2B-H3K14Ac peptide displacement | hit rate 4.4% among 360,000; further: nearly all actives have a fitted effect of over 60% in size
Target sequence (Q9UIF8 whole entry, looked up): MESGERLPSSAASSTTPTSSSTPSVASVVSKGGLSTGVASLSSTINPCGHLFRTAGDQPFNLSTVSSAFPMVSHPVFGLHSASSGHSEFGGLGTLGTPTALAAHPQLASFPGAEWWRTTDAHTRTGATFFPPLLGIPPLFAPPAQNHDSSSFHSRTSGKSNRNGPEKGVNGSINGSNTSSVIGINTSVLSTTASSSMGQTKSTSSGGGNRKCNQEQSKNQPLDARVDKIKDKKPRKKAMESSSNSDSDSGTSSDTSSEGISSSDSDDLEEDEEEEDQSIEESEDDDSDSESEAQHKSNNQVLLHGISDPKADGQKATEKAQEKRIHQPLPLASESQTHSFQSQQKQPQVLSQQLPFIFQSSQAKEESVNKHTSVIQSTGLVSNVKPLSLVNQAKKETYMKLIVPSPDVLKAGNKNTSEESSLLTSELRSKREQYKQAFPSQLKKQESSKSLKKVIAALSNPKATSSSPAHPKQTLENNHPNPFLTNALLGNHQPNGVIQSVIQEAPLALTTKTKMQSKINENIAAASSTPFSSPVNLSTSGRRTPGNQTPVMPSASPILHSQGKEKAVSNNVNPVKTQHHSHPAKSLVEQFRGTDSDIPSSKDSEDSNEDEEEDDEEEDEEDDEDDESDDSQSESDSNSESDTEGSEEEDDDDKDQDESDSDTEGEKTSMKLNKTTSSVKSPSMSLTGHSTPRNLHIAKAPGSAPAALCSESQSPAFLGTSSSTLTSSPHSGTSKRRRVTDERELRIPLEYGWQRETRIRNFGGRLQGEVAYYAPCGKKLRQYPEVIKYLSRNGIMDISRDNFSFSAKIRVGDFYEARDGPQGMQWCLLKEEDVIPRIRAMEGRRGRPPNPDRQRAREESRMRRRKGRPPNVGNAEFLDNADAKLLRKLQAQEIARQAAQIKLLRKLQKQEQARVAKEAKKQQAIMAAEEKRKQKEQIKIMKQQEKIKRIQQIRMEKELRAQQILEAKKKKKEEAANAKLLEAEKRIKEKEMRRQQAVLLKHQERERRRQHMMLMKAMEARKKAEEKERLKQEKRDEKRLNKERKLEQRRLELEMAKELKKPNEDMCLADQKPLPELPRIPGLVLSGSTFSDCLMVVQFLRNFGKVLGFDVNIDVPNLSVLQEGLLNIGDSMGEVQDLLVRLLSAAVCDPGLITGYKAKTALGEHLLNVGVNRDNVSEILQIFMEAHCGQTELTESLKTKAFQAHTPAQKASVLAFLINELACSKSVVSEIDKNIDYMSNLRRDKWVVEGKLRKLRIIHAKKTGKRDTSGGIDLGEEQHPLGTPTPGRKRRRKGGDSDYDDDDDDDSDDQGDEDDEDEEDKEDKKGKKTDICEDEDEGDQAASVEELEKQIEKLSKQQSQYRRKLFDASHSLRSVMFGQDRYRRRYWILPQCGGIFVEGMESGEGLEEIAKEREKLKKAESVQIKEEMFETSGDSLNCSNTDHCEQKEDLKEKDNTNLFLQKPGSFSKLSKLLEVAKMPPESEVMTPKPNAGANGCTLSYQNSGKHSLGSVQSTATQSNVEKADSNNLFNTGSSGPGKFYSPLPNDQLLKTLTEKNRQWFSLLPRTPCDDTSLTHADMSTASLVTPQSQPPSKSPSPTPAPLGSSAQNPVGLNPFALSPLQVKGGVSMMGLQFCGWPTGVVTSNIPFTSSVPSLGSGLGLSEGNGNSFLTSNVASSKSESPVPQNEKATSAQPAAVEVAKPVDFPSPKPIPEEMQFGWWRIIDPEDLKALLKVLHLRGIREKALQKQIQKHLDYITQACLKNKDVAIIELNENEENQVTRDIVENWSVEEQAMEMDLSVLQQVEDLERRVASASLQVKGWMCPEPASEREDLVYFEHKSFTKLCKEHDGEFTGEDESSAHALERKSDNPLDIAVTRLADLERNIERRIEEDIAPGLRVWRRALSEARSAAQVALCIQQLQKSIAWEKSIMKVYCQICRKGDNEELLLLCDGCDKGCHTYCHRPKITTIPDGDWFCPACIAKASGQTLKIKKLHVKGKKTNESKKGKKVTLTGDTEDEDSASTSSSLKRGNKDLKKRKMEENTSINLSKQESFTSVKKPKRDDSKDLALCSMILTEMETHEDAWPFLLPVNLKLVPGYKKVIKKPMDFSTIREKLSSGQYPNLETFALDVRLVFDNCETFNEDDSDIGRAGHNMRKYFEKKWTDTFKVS
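Compounds, titrated to a top concentration of 110 uM, were incubated 30 min at room temperature with preformed BAZ2B/acetyl-K14 H3 peptide complex (50 nM each). Proximity signal was measured by AlphaScreen after 20 min with beads.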
G9a block = inhibitors of human histone lysine methyltransferase G9a; Q96KQ7; G9a H3K9 monomethylation, AlphaScreen, 2 h; Potency, µM (highest dose often 102 µM), actives largely listed as inhibitors; hit rate 8.8% among 350,000; AID 504332; further: nearly all actives have a fitted effect of over 75% in size
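Enzyme 20 nM + cpd, 15 min RT; add b-H3K9 pep 500 nM / SAM 20 uM; 2 h RT; anti-H3K9me1 Ab 0.5 ug/mL + SA donor / anti-rabbit acceptor beads 20 ug/mL each, 10 min; AlphaScreen read.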
JMJD2A Tudor = JMJD2A Tudor domain (human) inhibition | O75164 | hit rate 4.4% among 390,000 | Potency, µM (series often up to 114 µM), hits mostly inhibitors | AlphaScreen JMJD2A-Tudor / H3K4me3 peptide binding | AID 504339; further: nearly all actives have a fitted effect of over 50% in size
HP1b binding inh = HP1-beta chromodomain-methylated histone interaction inhibition; AlphaScreen HP1-beta / biotin-H3K9me3 peptide binding; Potency, µM (titrated, usually from 114 µM), usual class: inhibitors; P83916; hit rate 0.56% among 390,000; further: nearly all actives have a fitted effect of over 70% in size
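Compound inhibition of the preformed complex between 50 nM HP1-beta and 50 nM biotinylated H3K9me3 peptide was read by AlphaScreen. Buffer was PBS pH 7.4 with 0.01% Tween-20. Incubations ran 30 min at room temperature, with 10 ug/mL donor/acceptor beads.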
CtBP-E1A blk = inhibitors of CtBP/E1A interaction; activity change, % (no concentration beside the values); hit rate 0.49% among 340,000; AlphaScreen GST-E1A/His-CtBP binding, 1536-well; stronger effect = lower value; in the data active means activity change below about -65%; inconclusive means mostly about -30% to -63%
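Homogeneous bead-based format: GST-tagged E1A captured on glutathione donor beads, His-tagged CtBP on nickel acceptor beads; compounds precede bead addition by 2 h at 37 °C.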
Six1-Eya2 inh = inhibitors of human Six1/Eya2 interaction; activity change, % (test concentration not listed); AlphaScreen GST-Six1/His-Eya2 binding, biochemical; stronger effect = lower value; hit rate 0.56% among 360,000; AID 651725; Q15475+O00167; in the data active means activity change below about -65%; inconclusive means mostly about -30% to -63%
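AlphaScreen with GST-Six1 and His-Eya2 (5X mix: 250 nM and 500 nM), glutathione donor and nickel acceptor beads; buffer 50 mM Tris pH 8.0, 300 mM NaCl, 1 mM TCEP; 1 h at 37 C in the dark.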
Numbers stand for hits; 0 = inactive; ? = inconclusive; - = no result given; [ ] = remark or other dose. Unless noted, the call rests on the fitted dose curve; in most records, active means well fitted inhibition curve with a large enough effect; inconclusive means small, poorly fitted or top-dose-only effect; inactive means no such curve, though single readings can be large or run the other way.

SMILES | BAZ2B inh | G9a block | JMJD2A Tudor | HP1b binding inh | CtBP-E1A blk | Six1-Eya2 inh
COc1ccc(C(=O)Nc2ccc(N3CCOCC3)cc2)cc1S(=O)(=O)N1CCOCC1 | 0 | 56µM | 0 | 0 | 0 | 0
Cc1ccc(S(=O)(=O)c2nc(-c3ccccc3F)oc2N2CCCCC2)cc1 | ? | ? | 0 | 0 | - | -
Nc1nc(CN2CCN(Cc3ccccc3)CC2)nc(N2CCCc3ccccc32)n1 | ? | - | 0 | 0 | 0 | 0
CCOc1ccc(Cc2n[nH]c(=S)n2N)cc1 | 0 | ? | 8.9µM | ? | 0 | 0
CC1(C)CC(=O)C=C(c2cccnc2)C1 | - | - | 0 | 0 | 0 | 0
Cc1cc(N2CCCC2)nc(-c2ccccc2O)n1 | 0 | 0 | 0 | 0 | 0 | 0
Cc1ccc2c(c1)c1n[nH]c(=S)nc1n2CCc1ccccc1 | 0 | 0 | 0 | 0 | - | 0
Cc1ccccc1OCC(=O)NCC(=O)OC(c1ccccc1)c1ccccc1 | - | - | 0 | 0 | - | -
CCCCOC(=O)c1ccc(NC(=O)/C(C#N)=C/c2ccc(C)o2)cc1 | 0 | 0 | 0 | 0 | - | -
Cc1nc(/N=C(\N)N(C)C)[nH]c(=O)c1C | 0 | 0[12.7 µM] | 0 | 0 | - | 0
CCOc1ccc(CC(=O)OCN2C(=O)c3ccccc3C2=O)cc1 | 0 | 40µM | 0 | 0 | 0 | 0
COc1ccc(OCC(O)CN2CCN(c3ccc(OC)cc3)CC2)cc1 (stereo not given) | 0 | 31.6µM | ? | 0 | 0 | 0
O=C(O)c1cccc(-c2ccc(/C=N/NC(=O)c3cccnc3)o2)c1 | ? | 13µM | ? | 0 | 0 | ?
CC1=NOC(=O)/C1=C/c1ccc(O)c(Br)c1 | 56µM | 45µM | 0 | 0 | 0 | 0
Cc1noc(C)c1-c1nc(NCCN2CCOCC2)c2ccccc2n1 | - | 0[0.501 µM] | - | - | - | -
Cc1ccc(-c2nnn(CC(=O)N(Cc3cccs3)C(C(=O)NC(C)(C)C)c3ccc(C)o3)n2)o1 (stereo not given) | 0 | ? | 0 | 0 | 0 | 0
CCCC(c1nnnn1C1CCCC1)N1CCN(C(=O)c2ccco2)CC1 (stereo not given) | ? | ? | ? | 0 | 0 | 0
COCCN1CCc2c(C)nc3c(-c4ccc(OC)c(OC)c4)cnn3c21 | 0 | 79µM | 0 | 0 | 0 | 0
CCCC(=O)Nc1nc(-c2ccc(Cl)s2)cs1 | 0 | 0 | 0 | 0 | 0 | 0
O=C(CCCN1C(=O)c2cccnc2C1=O)Nc1ccc(F)cc1Cl | 0 | 0 | 0 | 0 | 0 | 0
Cc1cccc(C(=O)Nc2ccc(-c3nc4ccccc4s3)cc2Cl)c1 | 0 | 0 | 0 | 0 | - | -
CCc1ccc(C(c2c(C)nn(-c3ccccc3)c2N)c2c(C)nn(-c3ccccc3)c2N)cc1 | ? | ? | 56µM | 0 | 0 | 0
Cc1cc(C2=NNC(=NC3CC3)SC2)c(C)n1Cc1ccco1 | ? | 25.1µM | ? | 0 | 0 | 0
Cc1ccc(S(=O)(=O)/N=C2\C=C(NS(=O)(=O)c3ccccc3)C(=O)c3ccccc32)cc1 | - | - | 31.6µM | ? | 0 | ?
Clc1ccccc1OCCCCN1CCCC1 | ? | ? | 3.16µM | ? | 0 | 0
SMILES | BAZ2B inh | G9a block | JMJD2A Tudor | HP1b binding inh | CtBP-E1A blk | Six1-Eya2 inh
CC(C)CCOc1ccc(C(=O)NCC(c2ccco2)N(C)C)cc1 (stereo not given) | 0 | 50.1µM | 0 | 0 | 0 | 0
Clc1ccccc1-c1nc2nc3ccccc3nc2n1-c1ccc2c(c1)OCO2 | 0 | 0 | 0 | 0 | 0 | 0
CC(C)OC(=O)c1c(N)sc2c1CCCC2 | - | - | ? | 0 | 0 | 0
COc1cc(OC)c(OC)cc1CNCc1ccc2c(c1)OCO2 | 0 | 45µM | 50µM | 0 | - | 0
COc1cc([N+](=O)[O-])cc(/C=N/NC(=O)Cn2cncn2)c1O | 31.6µM | ? | 25.1µM | 0 | - | -90.4
CCOC(=O)/C(=C\C=C1/Sc2ccccc2N1CC)C(C)=O | 0 | ? | 0 | 0 | 0 | ?
Cc1ccnc(SCC(=O)N2CCc3ccccc3C2)n1 | 0 | 39.8µM | 0 | 0 | 0 | 0
O=[N+]([O-])c1ccc(N=NNc2ccccc2)cc1 | 28µM | 22µM | 25µM | ? | 0 | 0
COc1ccc(Cn2cc(CN3CC(N4CCN(CCN(C)C)CC4)CS3(=O)=O)nn2)cc1 (stereo not given) | - | - | - | - | 0 | 0
N#Cc1c(N(CCO)CCO)nc(N)c2c(N)nc3c(c12)CC(=O)N3Cc1cccs1 | ? | 44.7µM | ? | 0 | - | ?
O=C(CSc1n[nH]c(-c2ccccc2)n1)Nc1ccc(N2CCOCC2)cc1 | ? | ? | 0 | 0 | ? | 0
COC(=O)[C@@]1(Cc2ccc(OC)cc2)[C@H]2c3cc(C(=O)N4CCCC4)n(CCSCCO)c3C[C@H]2CN1C(=O)c1ccccc1 | ? | 35.5µM | 0 | 0 | 0 | 0
O=C(Nc1ccccc1F)c1ccc(CN2CCN(c3ccccc3)CC2)cc1 | 0 | 79µM | ? | 0 | 0 | 0
O=C(CNS(=O)(=O)c1ccccc1)N/N=C/c1ccncc1 | 0 | 0[12.7 µM] | 0 | 0 | - | 0
CCN(CC)CCCNC(=O)Cn1c(-c2cccs2)cc2cc(Cl)ccc21 | 0 | 0 | 0 | 0 | - | -
C#CCOCCOCCOCCNc1nc(N2CCN(C(=O)[C@H]([C@@H](C)CC)n3cc([C@@H](N)CC(C)C)nn3)CC2)nc(N2CCN(C(=O)[C@H](Cc3cc4ccccc4[nH]3)n3cc([C@@H](N)C(C)CC)nn3)CC2)n1 (stereo not given in full) | 50.1µM | 0[12.7 µM] | - | - | - | -
CCOc1ccc2c(c1)c(=O)c(C(=O)c1ccc3c(c1)OCO3)cn2Cc1ccc(F)cc1 | 0 | 0 | 0 | 0 | - | -
C#CCOCCOCCOCCNc1nc(N2CCN(C(=O)Cn3cc(CCCN=C(N)N)nn3)CC2)nc(N2CCN(C(=O)[C@H](CCCCN)n3cc(CCC(=O)O)nn3)CC2)n1 | 0 | 0[2.33 µM] | 0 | 0 | 0 | ?
O=C1NC(=O)C2C1C(c1cccs1)NN2Cc1ccccc1 (stereo not given) | ? | 50.1µM | 0 | 0 | 0 | 0
C[N+](C)(C)CCC(=O)c1cccc2ccccc12 | - | 0.5µM | - | - | - | -
CCOC(=O)C1CCN(C(=O)COC(=O)c2ccc(=O)n(Cc3ccccc3)n2)CC1 | 0 | 0 | 0 | 0 | 0 | 0
NC(=S)NN=C1Cc2cccc3cccc1c23 | - | - | 0 | 0 | 0 | 0
Cc1ccc(C)c(OCC(=O)NNC(=O)CSC(=S)N2CCCC2)c1 | 0 | 0[2.33 µM] | 0 | 0 | 0 | 0
O=C(Cn1cnc([N+](=O)[O-])n1)N/N=C/c1cccc(Cl)c1 | 0 | 0 | 0 | 0 | - | 0
C=CCn1c(COc2ccccc2)nnc1SCC(=O)N/N=C/c1cc(Cl)ccc1O | 0 | 0 | 0 | 0 | ? | ?
CCN(C(=O)CSc1nnc(-c2ccc(F)cc2)c2ccccc12)C1CCS(=O)(=O)C1 (stereo not given) | 0 | 35µM | 0 | 0 | 0 | 0
C#CCOCCOCCOCCNc1nc(N2CCOCC2)nc(N2CCN(C(=O)[C@H](CCC(=O)O)n3cc(C(N)[C@H](C)CC)nn3)CC2)n1 (stereo not given in full) | 0 | 0[12.7 µM] | 40µM | 0 | 0 | 0
